Reference: the supplement of paper PMC4894684
Counter-ions that a name gives are not always drawn. ± gives the standard deviation of the averaged measurements.

Test system: Toxoplasma gondii RH (in HFF)
Assay: parasite growth relative to the screen mean (all compounds = 100%); higher = less inhibition of parasite growth
Conditions: 5 µM; 72 h; oxygen 21 %
Outline: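 Values give growth relative to the screen mean. The screen mean (all compounds) is set at 100%, and two screens were averaged. Compounds at 5 µM final were placed on confluent human foreskin fibroblasts, which were infected within 2 h with RH β-Gal–GFP Toxoplasma (MOI 1:5) and kept 72 h at 21% O2 before a CPRG β-Gal readout against in-plate standard curves.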

Compound | parasite growth [%]
CCn1c(=O)[nH]c2cc(Cl)c(Cl)cc21 | 89.8 ± 61
C1CCC(N=C(NC23CC4CC(CC(C4)C2)C3)N2CCOCC2)CC1 | 100 ± 31
COc1ccc(Cl)cc1NC(=O)Nc1cc(C)nc2ccccc12 | 52.7 ± 30
Cc1nc2c(OCc3ccccc3)cccn2c1CC#N | 153 ± 7.3
CC(C)NC[C@H](O)COc1cccc2ccccc12 [(S)-(-)-Propranolol hydrochloride] | 81.8 ± 3.3
CC(C)C1C2CCC(C2)C1N (centres undefined) | 118 ± 6.6
FC(F)(F)c1cccc(-c2noc(-c3cc(-c4ccccc4)c(C(F)(F)F)s3)n2)c1 | 109 ± 44
CC(C)[N+]1(C)[C@@H]2CC[C@H]1C[C@@H](OC(=O)C(CO)c1ccccc1)C2 (some centres undefined) [Ipratropium bromide] | 76.1 ± 21
CCOc1ccccc1OC(c1ccccc1)C1CNCCO1 (centres undefined) [Reboxetine mesylate] | 102 ± 5.2
Cc1cc(C(=O)O)sc1C(N)C(=O)O (centres undefined) | 126 ± 5.2
NS(=O)(=O)c1cccc2c1c([N+](=O)[O-])cc1nc(O)c(O)nc12 [NBQX disodium salt] | 112 ± 14
CN(C)c1ccc(/C=C2/C(=O)Nc3ccccc32)cc1 | 124 ± 26
CN1CCN2c3ccccc3Cc3ccccc3C2C1 (centres undefined) [Mianserin hydrochloride] | 154 ± 39
O=C1NC(=O)c2cc(Nc3ccc(F)cc3)c(Nc3ccc(F)cc3)cc21 | 171 ± 51
O=C1C=CC(=O)C2=C1C1c3ccccc3C2c2ccccc21 | 137 ± 48
COC(=O)C(Cc1ccc(OCCn2c(=O)sc3cc(C(=O)c4ccccc4)ccc32)cc1)C(=O)OC | 120 ± 5.3
Oc1ccc(-c2nc3cc(O)cc(Br)c3o2)cc1 | 134 ± 20
CN(C)C/C=C(/c1ccc(Br)cc1)c1cccnc1 [Zimelidine dihydrochloride] | 126 ± 4.6
c1ccc(CN2CCC3(CCc4ccccc43)CC2)cc1 [L-693,403 maleate] | 135 ± 10
c1cc2c(cc1C1CCCCC1)c1c3n2CCNC3CCC1 (centres undefined) [Tetrindole mesylate] | 13.2 ± 2.2
Cc1cccc(C(=O)NCN2CCN(c3ccccc3C#N)CC2)c1 | 133 ± 7.4
CCc1cc(-c2n[nH]c(C)c2-c2ccc3c(c2)OCCO3)c(O)cc1O | 215 ± 12
CC#CCOC(=O)C1=CCCN(C)C1 [Arecaidine but-2-ynyl ester tosylate] | 144 ± 12

Compound | parasite growth [%]
COc1nccc(-c2c(-c3ccc(F)cc3)ncn2C2CCC(O)CC2)n1 (centres undefined) | < 0
CCCCCCCC/C=C\CCCCCCCC(=O)N[C@@H](CO)Cc1ccc(O)cc1 | 171 ± 11
CC1CCN=C(N)S1 (centres undefined) [AMT hydrochloride] | 70.6 ± 8.5
O=c1[nH]c2cc(C(F)(F)F)c(N3CCOCC3)cc2n(CP(=O)(O)O)c1=O | 118 ± 4
FC(F)(F)c1ccc(/C=C/c2nc(COc3ccc(CCCCn4ccnn4)cc3)co2)cc1 | 36 ± 14
NCCCCNCCCN [Spermidine trihydrochloride] | 90.6 ± 7.8
CN(C)C(=O)C(=O)c1cn(C)c2cc(Cl)c(C(=O)N3CCC(Cc4ccc(F)cc4)CC3)cc12 | 140 ± 28
Nc1ncn([C@H]2C[C@H](O)[C@@H](CO)O2)c(=O)n1 [Decitabine] | 119 ± 9.9
OCC1OC(n2cnc3c(NC4CCCC4)nc(Cl)nc32)C(O)C1O (centres undefined) [2-Chloro-N6-cyclopentyladenosine] | 138 ± 11
CCS(=O)(=O)N(C)[C@H]1c2cc(C#N)ccc2OC(C)(C)[C@@H]1O (racemic) [Chromanol 293B] | 142 ± 10
COc1ccc(NC(=O)c2cc(OCCCN(C)C)nn2Cc2ccccc2)cc1 [CFM 1571 hydrochloride] | 106 ± 4.8
CCCCNC(=O)[C@@H]1Cc2ccccc2N1C(=O)[C@@H](N)CC [Butabindide oxalate] | 130 ± 7.7
CCOCC(O)COc1ccc(NC(=O)CC[S+](C)C)cc1 (centres undefined) [Suplatast tosylate] | 75 ± 16
COC(=O)[C@@H]1CC2=CC(=O)CC[C@]2(C)[C@@]23O[C@@H]2C[C@@]2(C)[C@@H](CC[C@@]24CCC(=O)O4)[C@H]13 [Eplerenone] | 132 ± 22
CCOC(=O)c1ccc(OC(=O)CCCCCNC(=N)N)cc1 [Gabexate mesylate] | 144 ± 6.4
OCC(CO)N[C@H]1C[C@](O)(CO)[C@@H](O)[C@H](O)[C@H]1O [Voglibose] | 68.07 ± 0.24
Nc1ncnc2nc(-c3ccc(N4CCOCC4)nc3)cc(-c3cccc(Br)c3)c12 [ABT 702 dihydrochloride] | 100 ± 9.5
CCOC(=O)[C@]12CC1/C(=N\O)c1ccccc1O2 (some centres undefined) | 83 ± 23
O=C1Nc2ccc(I)cc2/C1=C/c1cc(Br)c(O)c(Br)c1 | 114 ± 18
CCCNC(=O)N1N=C(c2ccc(N)cc2)c2cc3c(cc2C1C)OCO3 (centres undefined) | 99.9 ± 32
COC(=O)[C@@H]1[C@H]2C[C@H]3c4[nH]c5ccccc5c4CCN3C[C@@H]2CC[C@@H]1O [Yohimbine hydrochloride] | 184 ± 33
CNCCC(Oc1ccc(C(F)(F)F)cc1)c1ccccc1 (centres undefined) [Fluoxetine hydrochloride] | 20.9 ± 8.2
CC[N+](C)(CC)CC(=O)Nc1c(C)cccc1C [N-Methyllidocaine iodide] | 119 ± 24

Compound | parasite growth [%]
Clc1ccc2nsnc2c1NC1=NCCN1 [Tizanidine hydrochloride] | 113 ± 2.4
COC(=O)[C@H]1[C@H]2C[C@@H]3c4[nH]c5cc(OC)ccc5c4CCN3C[C@H]2C[C@@H](OC(=O)c2cc(OC)c(OC)c(OC)c2)[C@@H]1OC [Reserpine] | 78.4 ± 47
COc1c(C)c2c(c(O)c1C/C=C(\C)CCC(=O)O)C(=O)OC2 [Mycophenolic acid] | < 0
COc1cc2nc(N3CCN(C(=O)C4CCCO4)CC3)nc(N)c2cc1OC (centres undefined) [Terazosin hydrochloride] | 122 ± 12
OC(CNCC(O)C1CCc2cc(F)ccc2O1)C1CCc2cc(F)ccc2O1 (centres undefined) [Nebivolol hydrochloride] | 46 ± 23
COc1cc(OC)c(NC(=O)Nc2cc(C)on2)cc1Cl | 135 ± 17
CNCCCC12CCC(c3ccccc31)c1ccccc12 [Maprotiline hydrochloride] | 54.1 ± 17
Nc1c2c(nc3ccccc13)CCCC2 [Tacrine hydrochloride] | 130 ± 27
COc1ccc2[nH]c(I)c(CCNC(C)=O)c2c1 [2-Iodomelatonin] | 106 ± 4.9
Nc1nc2c(ncn2COCCO)c(=O)[nH]1 [Acyclovir] | 124 ± 28
CC(=O)OCCNC(=O)c1cccnc1 [N-[2-(Acetoxy)ethyl]-3-pyridinecarboxamide] | 117 ± 13
CC[C@@H]1Cn2c(c3nc(-c4ccccc4)nc-3n(C)c2=O)N1 | 96.8 ± 13
COc1ccc(-n2[nH]c3c4c(ncc3c2=O)CCCCC4)cc1 | 105 ± 28
CN/C(=N\CCSCc1nc[nH]c1C)NC#N [Cimetidine] | 118 ± 10
CCOC(=O)C1=C(C)NC(C)=C(C(=O)OC)C1c1cccc([N+](=O)[O-])c1 (centres undefined) [Nitrendipine] | 118 ± 5.5
CNC(=O)c1cc2c(cn1)[nH]c1ccccc12 | 124 ± 19
CC(=O)N(O)[C@@H]1c2cc(C#N)ccc2OC(C)(C)[C@H]1O | 92.8 ± 30
CCCCCCCCCCCCCCCCn1cc[n+](Cc2ccccc2)c1C | < 0
CC1c2ccccc2CN1CC1=NCCN1 (centres undefined) | 131 ± 4.2
COc1cc(OC)c(C(=O)CCCCN2CCC3(CC2)NC(=O)NC3=O)cc1NS(=O)(=O)c1ccc(C(F)(F)F)cc1 | 109 ± 11
COc1cccc(OC)c1OCCNCC1COc2ccccc2O1 (centres undefined) [WB 4101 hydrochloride] | 93.3 ± 33
COC(=O)C1=C(C)NC(C)=C([N+](=O)[O-])C1c1ccccc1C(F)(F)F (racemic) | 167 ± 8.8
CC[C@@H]1C(=O)OC[C@@H]1Cc1cncn1C [Pilocarpine hydrochloride] | 76.5 ± 19

Compound | parasite growth [%]
CCS(=O)(=O)N1CCC[C@@H]2CN3CCc4cc(OC)ccc4[C@@H]3C[C@@H]21 | 125 ± 31
CN(C)CCC1(c2ccc(Cl)cc2)Cc2ccccc2C(=O)O1 (racemic) [(±)-AC 7954 hydrochloride] | 98.7 ± 67
COc1ccccc1C1(O)CCN(CCCn2c3ccccc3c3ccccc32)CC1 [NNC 05-2090 hydrochloride] | < 0
CC(C)NC[C@H](O)COc1ccc(CC(N)=O)cc1 [S-(-)-Atenolol] | 149 ± 12
Nc1nc(Cl)nc2c1ncn2[C@@H]1O[C@H](CO)[C@@H](O)[C@@H]1F [Clofarabine] | 67.9 ± 2.8
CC(C)[C@H](NS(=O)(=O)c1ccc(-c2ccc(Br)cc2)cc1)C(=O)O | 130 ± 34
Oc1c2ccccc2c2c3c(cccc13)N=N2 | 7.23 ± 4.4
CC(=O)N1CCN(C)CC1 [1-Acetyl-4-methylpiperazine hydrochloride] | 109 ± 40
COc1cc(SC)ccc1C(=O)N1CCC(Cc2ccccc2)CC1 | 112 ± 5.8
Cc1cc(F)c(Nc2ncnc3cc(OCc4ccccc4)ccc23)cc1O | 11.2 ± 13
CCCCCCC(=O)OC1CC(C)(C)NC(C)(C)C1 [TMPH hydrochloride] | 123 ± 14
O=C(O)C1=CCNCC1 [Isoguvacine hydrochloride] | 130 ± 9.5
CC(=O)N(OCc1ccccc1)[C@H]1c2cc(C#N)ccc2OC(C)(C)[C@H]1O | 112 ± 33
CNC(=O)[C@H]1O[C@@H](n2cnc3c(NCc4cccc(I)c4)nc(Cl)nc32)[C@H](O)[C@@H]1O | 120 ± 28
COc1ccc(-c2nc(-c3ccc(-c4cccc(Cl)c4)o3)[nH]c2-c2ccc(OC)cc2)cc1 [Neurodazine] | 120 ± 28
C[C@H](NC[C@H](O)CP(=O)(O)Cc1ccccc1)c1ccc(Cl)c(Cl)c1 | 108.5 ± 0.57
O=C(O)Cc1ccc(OCCNC[C@H](O)c2ccccc2)cc1 [ZD 2079 hydrochloride] | 119 ± 12
Cc1cc2nc3c(=O)[nH]c(=O)nc-3n(C)c2cc1C=O | 22.6 ± 1.9
C[C@H](NC[C@H](O)CP(=O)(O)CC1CCCCC1)c1ccc(Cl)c(Cl)c1 | 129 ± 36
N#C/C(=C\c1ccc(O)c(O)c1)C(=O)NCc1ccccc1 | 148 ± 13
